Assays:
Assay in all cases: yeast three-hybrid, YBZ-1, SC-Leu-His + 0.5 mM 3-AT, 4 days
Conditions in all cases: tags: N-Gal4 AD-HA kept; label: inside an RPR1-promoter hybrid RNA with tandem MS2 sites; ssRNA
PUM1 PUF domain R5-QTI = PUM1 PUF domain R5-QTI (Homo sapiens, UniProt Q14671 828-1176, C1007Q;R1008T;Q1011I)
Summary of the method: (§1)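 Sequencing with Illumina followed PCR amplification of the repeat regions from transformants grown four days on SC-Leu (input) or SC-Leu-His + 0.5 mM 3-AT (selection). The transformants were strain YBZ-1 with a LexA–MS2 coat fusion and a HIS3 reporter, carrying Pumilio-1 PUF domain libraries and matching RNA elements. The interaction score is the log change in variant frequency from input to selection, computed in log2 with a pseudocount of 1 for absent variants.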

PUM1 PUF domain R5-RWS = PUM1 PUF domain R5-RWS (Homo sapiens, UniProt Q14671 828-1176, C1007R;R1008W;Q1011S)
Summary of the method: as §1

PUM1 PUF domain R5-PHG = PUM1 PUF domain R5-PHG (Homo sapiens, UniProt Q14671 828-1176, C1007P;R1008H;Q1011G)
Summary of the method: as §1

PUM1 PUF domain R3-MWY = PUM1 PUF domain R3-MWY (Homo sapiens, UniProt Q14671 828-1176, C935M;R936W;Q939Y)
Summary of the method: as §1

PUM1 PUF domain R3-VFA = PUM1 PUF domain R3-VFA (Homo sapiens, UniProt Q14671 828-1176, C935V;R936F;Q939A)
Summary of the method: as §1

PUM1 PUF domain R3-PWL = PUM1 PUF domain R3-PWL (Homo sapiens, UniProt Q14671 828-1176, C935P;R936W;Q939L)
Summary of the method: as §1

PUM1 PUF domain R4-APM = PUM1 PUF domain R4-APM (Homo sapiens, UniProt Q14671 828-1176, N971A;H972P;Q975M)
Summary of the method: as §1

PUM1 PUF domain R3-GPW = PUM1 PUF domain R3-GPW (Homo sapiens, UniProt Q14671 828-1176, C935G;R936P;Q939W)
Summary of the method: as §1

PUM1 PUF domain R6-RYT = target: T1, PUM1 PUF domain R6-RYT (Homo sapiens, UniProt Q14671 828-1176, N1043R;Q1047T)
T1 sequence: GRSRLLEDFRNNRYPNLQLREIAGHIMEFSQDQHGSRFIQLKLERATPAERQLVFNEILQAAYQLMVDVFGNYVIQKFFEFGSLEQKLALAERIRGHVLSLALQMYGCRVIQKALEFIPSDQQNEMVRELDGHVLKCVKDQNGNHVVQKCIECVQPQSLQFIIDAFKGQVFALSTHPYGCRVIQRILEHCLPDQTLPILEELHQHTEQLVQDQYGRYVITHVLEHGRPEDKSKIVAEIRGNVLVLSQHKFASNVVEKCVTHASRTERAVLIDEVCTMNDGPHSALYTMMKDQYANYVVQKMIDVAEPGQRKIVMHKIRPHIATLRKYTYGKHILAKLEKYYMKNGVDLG
Summary of the method: as §1

PUM1 PUF domain R4-RRY = PUM1 PUF domain R4-RRY (Homo sapiens, UniProt Q14671 828-1176, N971R;H972R;Q975Y)
Summary of the method: as §1

PUM1 PUF domain R3-EFV = PUM1 PUF domain R3-EFV (Homo sapiens, UniProt Q14671 828-1176, C935E;R936F;Q939V)
Summary of the method: as §1

PUM1 PUF domain R5-LYV = PUM1 PUF domain R5-LYV (Homo sapiens, UniProt Q14671 828-1176, C1007L;R1008Y;Q1011V)
Summary of the method: as §1

PUM1 PUF domain R8-KHL = PUM1 PUF domain R8-KHL (Homo sapiens, UniProt Q14671 828-1176, N1122K;Y1123H;Q1126L)
Summary of the method: as §1

PUM1 PUF domain R3-ACF = PUM1 PUF domain R3-ACF (Homo sapiens, UniProt Q14671 828-1176, C935A;R936C;Q939F)
Summary of the method: as §1

PUM1 PUF domain R8-MRR = PUM1 PUF domain R8-MRR (Homo sapiens, UniProt Q14671 828-1176, N1122M;Y1123R;Q1126R)
Summary of the method: as §1

PUM1 PUF domain R8-VYP = PUM1 PUF domain R8-VYP (Homo sapiens, UniProt Q14671 828-1176, N1122V;Q1126P)
Summary of the method: as §1

PUM1 PUF domain R1-RST = PUM1 PUF domain R1-RST (Homo sapiens, UniProt Q14671 828-1176, S863R;R864S;Q867T)
Summary of the method: as §1

PUM1 PUF domain R1-KVR = PUM1 PUF domain R1-KVR (Homo sapiens, UniProt Q14671 828-1176, S863K;R864V;Q867R)
Summary of the method: as §1

PUM1 PUF domain R1-RLC = PUM1 PUF domain R1-RLC (Homo sapiens, UniProt Q14671 828-1176, S863R;R864L;Q867C)
Summary of the method: as §1

PUM1 PUF domain R3-WCA = PUM1 PUF domain R3-WCA (Homo sapiens, UniProt Q14671 828-1176, C935W;R936C;Q939A)
Summary of the method: as §1

Sequence of PUM1 PUF domain R4-APM (Q14671 828-1176 N971A/H972P/Q975M): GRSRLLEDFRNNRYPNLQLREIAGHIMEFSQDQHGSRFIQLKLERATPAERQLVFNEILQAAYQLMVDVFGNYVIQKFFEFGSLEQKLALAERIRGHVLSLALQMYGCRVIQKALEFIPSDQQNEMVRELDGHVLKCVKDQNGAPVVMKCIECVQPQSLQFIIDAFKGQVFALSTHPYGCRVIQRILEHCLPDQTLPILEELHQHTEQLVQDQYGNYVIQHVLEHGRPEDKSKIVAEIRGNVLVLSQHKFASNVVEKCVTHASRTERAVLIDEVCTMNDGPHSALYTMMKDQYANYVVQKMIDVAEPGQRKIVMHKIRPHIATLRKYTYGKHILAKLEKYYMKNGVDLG
Sequence of PUM1 PUF domain R3-VFA (Q14671 828-1176 C935V/R936F/Q939A): as the sequence (Q14671 828-1176 N971A/H972P/Q975M) above, with C108V, R109F, Q112A, A144N, P145H, M148Q counted along it
Sequence of PUM1 PUF domain R1-RLC (Q14671 828-1176 S863R/R864L/Q867C): as the sequence (Q14671 828-1176 N971A/H972P/Q975M) above, with S36R, R37L, Q40C, A144N, P145H, M148Q counted along it
Sequence of PUM1 PUF domain R8-VYP (Q14671 828-1176 N1122V/Q1126P): as the sequence (Q14671 828-1176 N971A/H972P/Q975M) above, with A144N, P145H, M148Q, N295V, Q299P counted along it
Sequence of PUM1 PUF domain R3-PWL (Q14671 828-1176 C935P/R936W/Q939L): as the sequence (Q14671 828-1176 N971A/H972P/Q975M) above, with C108P, R109W, Q112L, A144N, P145H, M148Q counted along it
Sequence of PUM1 PUF domain R8-MRR (Q14671 828-1176 N1122M/Y1123R/Q1126R): as the sequence (Q14671 828-1176 N971A/H972P/Q975M) above, with A144N, P145H, M148Q, N295M, Y296R, Q299R counted along it
Sequence of PUM1 PUF domain R5-PHG (Q14671 828-1176 C1007P/R1008H/Q1011G): as the sequence (Q14671 828-1176 N971A/H972P/Q975M) above, with A144N, P145H, M148Q, C180P, R181H, Q184G counted along it
Sequence of PUM1 PUF domain R1-KVR (Q14671 828-1176 S863K/R864V/Q867R): as the sequence (Q14671 828-1176 N971A/H972P/Q975M) above, with S36K, R37V, Q40R, A144N, P145H, M148Q counted along it
Sequence of PUM1 PUF domain R5-RWS (Q14671 828-1176 C1007R/R1008W/Q1011S): as the sequence (Q14671 828-1176 N971A/H972P/Q975M) above, with A144N, P145H, M148Q, C180R, R181W, Q184S counted along it
Sequence of PUM1 PUF domain R3-ACF (Q14671 828-1176 C935A/R936C/Q939F): as the sequence (Q14671 828-1176 N971A/H972P/Q975M) above, with C108A, R109C, Q112F, A144N, P145H, M148Q counted along it

## GGCUAGAACUAGUGGAUCCCCCGGCGCCCGGCGGCUCGAGCCCGGGUAAGUGUGAAUAGUCUGCAUGCCGCCGGGCGCCAUGCCUGCAGGUCGACUCUAGAAAACAUG
PUM1 PUF domain R5-QTI
  binding signal: 3.11 log2 enrichment (interaction score)

## GGCUAGAACUAGUGGAUCCCCCGGCGCCCGGCGGCUCGAGCCCGGGUAAGUGUUAAUAGUCUGCAUGCCGCCGGGCGCCAUGCCUGCAGGUCGACUCUAGAAAACAUG
PUM1 PUF domain R5-RWS
  binding signal: 6.47 log2 enrichment (interaction score)
PUM1 PUF domain R5-PHG
  binding signal: 4.37 log2 enrichment (interaction score)

## GGCUAGAACUAGUGGAUCCCCCGGCGCCCGGCGGCUCGAGCCCGGGUAAGUGUAAUUAGUCUGCAUGCCGCCGGGCGCCAUGCCUGCAGGUCGACUCUAGAAAACAUG
PUM1 PUF domain R3-MWY
  binding signal: 3.31 log2 enrichment (interaction score)
PUM1 PUF domain R3-VFA
  binding signal: 2.77 log2 enrichment (interaction score)
PUM1 PUF domain R3-PWL
  binding signal: 3.68 log2 enrichment (interaction score)

## GGCUAGAACUAGUGGAUCCCCCGGCGCCCGGCGGCUCGAGCCCGGGUAAGUGUAUAUAGUCUGCAUGCCGCCGGGCGCCAUGCCUGCAGGUCGACUCUAGAAAACAUG
PUM1 PUF domain R4-APM
  binding signal: 2.03 log2 enrichment (interaction score)

## GGCUAGAACUAGUGGAUCCCCCGGCGCCCGGCGGCUCGAGCCCGGGUAAGUGUAAAUAGUCUGCAUGCCGCCGGGCGCCAUGCCUGCAGGUCGACUCUAGAAAACAUG
PUM1 PUF domain R3-GPW
  binding signal: 4.04 log2 enrichment (interaction score)
PUM1 PUF domain R6-RYT
  binding signal: 2.71 log2 enrichment (interaction score)
PUM1 PUF domain R4-RRY
  binding signal: 2.87 log2 enrichment (interaction score)
PUM1 PUF domain R3-EFV
  binding signal: 3.71 log2 enrichment (interaction score)
PUM1 PUF domain R5-LYV
  binding signal: 3.28 log2 enrichment (interaction score)
PUM1 PUF domain R8-KHL
  binding signal: 4.75 log2 enrichment (interaction score)
PUM1 PUF domain R4-APM
  binding signal: 4.28 log2 enrichment (interaction score)
PUM1 PUF domain R3-ACF
  binding signal: 4.04 log2 enrichment (interaction score)
PUM1 PUF domain R3-PWL
  binding signal: 2.76 log2 enrichment (interaction score)
PUM1 PUF domain R8-MRR
  binding signal: 1.68 log2 enrichment (interaction score)
PUM1 PUF domain R8-VYP
  binding signal: 2.77 log2 enrichment (interaction score)
PUM1 PUF domain R5-PHG
  binding signal: 4.89 log2 enrichment (interaction score)

## GGCUAGAACUAGUGGAUCCCCCGGCGCCCGGCGGCUCGAGCCCGGGUAAGUGUAAAUGGUCUGCAUGCCGCCGGGCGCCAUGCCUGCAGGUCGACUCUAGAAAACAUG
PUM1 PUF domain R1-RST
  binding signal: 2.92 log2 enrichment (interaction score)

## GGCUAGAACUAGUGGAUCCCCCGGCGCCCGGCGGCUCGAGCCCGGGUAAGUGUAAAUCGUCUGCAUGCCGCCGGGCGCCAUGCCUGCAGGUCGACUCUAGAAAACAUG
PUM1 PUF domain R1-RST
  binding signal: 5.18 log2 enrichment (interaction score)
PUM1 PUF domain R1-KVR
  binding signal: 1.81 log2 enrichment (interaction score)
PUM1 PUF domain R1-RLC
  binding signal: 3.21 log2 enrichment (interaction score)

## GGCUAGAACUAGUGGAUCCCCCGGCGCCCGGCGGCUCGAGCCCGGGUAAGCGUAAAUAGUCUGCAUGCCGCCGGGCGCCAUGCCUGCAGGUCGACUCUAGAAAACAUG
PUM1 PUF domain R8-KHL
  binding signal: 5.8 log2 enrichment (interaction score)
PUM1 PUF domain R8-MRR
  binding signal: 2.54 log2 enrichment (interaction score)
PUM1 PUF domain R8-VYP
  binding signal: 3.87 log2 enrichment (interaction score)

## GGCUAGAACUAGUGGAUCCCCCGGCGCCCGGCGGCUCGAGCCCGGGUAAGUGUAAGUAGUCUGCAUGCCGCCGGGCGCCAUGCCUGCAGGUCGACUCUAGAAAACAUG
PUM1 PUF domain R3-WCA
  binding signal: 3.27 log2 enrichment (interaction score)
PUM1 PUF domain R3-VFA
  binding signal: 2.39 log2 enrichment (interaction score)

## GGCUAGAACUAGUGGAUCCCCCGGCGCCCGGCGGCUCGAGCCCGGGUAAGUGUACAUAGUCUGCAUGCCGCCGGGCGCCAUGCCUGCAGGUCGACUCUAGAAAACAUG
PUM1 PUF domain R4-APM
  binding signal: 2.11 log2 enrichment (interaction score)

## GGCUAGAACUAGUGGAUCCCCCGGCGCCCGGCGGCUCGAGCCCGGGUAAGUGUAAAUUGUCUGCAUGCCGCCGGGCGCCAUGCCUGCAGGUCGACUCUAGAAAACAUG
PUM1 PUF domain R1-RST
  binding signal: 3.88 log2 enrichment (interaction score)
PUM1 PUF domain R1-KVR
  binding signal: 5.73 log2 enrichment (interaction score)
PUM1 PUF domain R1-RLC
  binding signal: 1.93 log2 enrichment (interaction score)
